Measurements from PubChem BioAssay (Tox21).
Values joined by “and” are separate entries in the source; they are usually repeats but may differ in a detail not shown here. Equal values may be shown once. Records with an inconclusive call do not appear. Where a call stands in place of a potency, no number is given. Active and inactive are the calls of the source. The call rests on the fitted dose curve; in most records, active means well fitted cell-killing curve with a large enough effect in the repeat runs; inconclusive means weak or mixed curves, or effect the other way; inactive means flat fitted curve, though single readings scatter.

assay: qHTS RealTime-Glo MT Cell Viability Assay in HEK293 cells - 0 hour (AID 1224880); details: RealTime-Glo luminescence; series mostly up to 76.8 µM; further: nearly all actives have a fitted effect of over 45% in size
Excerpt: U.S. Tox21 Program National Center for Advancing Translational Sciences [NCATS] NIH Chemical Genomics Center [NCGC] U.S. Environmental Protection Agency [EPA] National Institutes of Environmental Health Sciences [NIEHS] National Toxicology Program [NTP] U.S. Food and Drug Administration [FDA] Tox21 Assay Overview: Measure of cell viability is critical in the cell-base assay. Analysis of cell viability is necessary for the characterization of cell responses to cytotoxic drugs and environmental stress. A RealTime-Glo MT Cell Viability Assay to monitor cell viability in real time of continues cell culture during 40 hours of compound treatment was used to screen Tox21 10K library compounds in Hek293 cells. The RealTime-Glo MT Cell Viability Assay is a nonlytic, homogeneous, bioluminescent method to measure cell viability in real time using a simple, plate-based method. The assay involves adding NanoLuc luciferase and a cell-permeant prosubstrate to cells in culture. Viable cells reduce the proprietary prosubstrate to generate a substrate for NanoLuc luciferase. This substrate diffuses from cells into the surrounding culture medium, where it is rapidly used by the NanoLuc Enzyme to produce a luminescent signal. The signal correlates with the number of viable cells, making the assay well suited for cytotoxicity studies.
Tox21 Assay Protocol Summary: The mixture of Hek293 cell suspension and reagents were dispensed at 600cells/6 ul/well in 1536-well tissue culture treated black solid bottom plates using a Multidrop dispenser. After the assay plates were incubated at a 37 C/5% CO2 incubator for 5 hours, 23 nL of compounds dissolved in DMSO, positive and negative controls was transferred to the assay plate by a pintool work station. The plates were incubated at 37 C for 40 hours. The luminescence intensity were measured at 0h, 8h, 16h, 24h, 32h and 40h time points using ViewLux plate reader during compound treatment.
Potency means the concentration at half of the fitted maximal effect.

Row | Compound | Potency
1 | C=CN1CCCC1=O | inactive
2 | CCC(Cc1c(I)cc(I)c(N)c1I)C(=O)O (stereo not given) | inactive
3 | CCCCCCCCCCC(CO)CCCCCCCC (stereo not given) | inactive
4 | CCCCCCC(C)O (stereo not given) | inactive
5 | CC(=O)[C@H]1CC[C@H]2[C@@H]3CC=C4C[C@@H](O)CC[C@]4(C)[C@H]3CC[C@]12C | inactive
6 | CC(C)[N+](C)(CCOC(=O)C1c2ccccc2Oc2ccccc21)C(C)C | inactive
7 | Oc1ccc(C(c2ccc(O)cc2)C(Cl)(Cl)Cl)cc1 | inactive
8 | Brc1nc2ccccc2s1 | inactive
9 | CC1(C)NC(=O)N(c2ccc([N+](=O)[O-])c(C(F)(F)F)c2)C1=O | inactive
10 | CN(C)C | inactive
11 | C=CCOC(=O)C(=C)C | inactive
12 | O=S1(=O)CCCO1 | inactive
13 | OC[C@H]1O[C@@H]2O[C@H]3[C@H](O)[C@@H](O)[C@@H](O[C@H]4[C@H](O)[C@@H](O)[C@@H](O[C@H]5[C@H](O)[C@@H](O)[C@@H](O[C@H]6[C@H](O)[C@@H](O)[C@@H](O[C@H]7[C@H](O)[C@@H](O)[C@@H](O[C@H]1[C@H](O)[C@H]2O)O[C@@H]7CO)O[C@@H]6CO)O[C@@H]5CO)O[C@@H]4CO)O[C@@H]3CO | inactive
14 | Nc1cc([N+](=O)[O-])ccc1C(=O)O | inactive
15 | CC(C)[C@@H]1CC[C@@H](C)CC1=O | inactive
16 | Cc1ccc(C)c(O)c1 | inactive
17 | CCC(=O)O[C@H]1[C@H](O[C@@H]2[C@@H](C)[C@H](O[C@H]3C[C@@](C)(OC)[C@@H](O)[C@H](C)O3)[C@@H](C)C(=O)O[C@H](CC)[C@@](C)(O)[C@H](O)[C@@H](C)C(=O)[C@H](C)C[C@@]2(C)O)O[C@H](C)C[C@@H]1N(C)C | inactive
18 | COC(=O)CC(=O)OC | inactive
19 | COCCOCCOCCO | inactive
20 | OCCNCCO | inactive

Row | Compound | Potency
21 | CC/C(=C(/CC)c1ccc(O)cc1)c1ccc(O)cc1 | inactive
22 | Nc1cc(Cl)c(N)c(Cl)c1 | inactive
23 | Cc1ccc2c(c1)C(=O)OC2=O | inactive
24 | CCCCCCCCCCCCCO | inactive
25 | c1ccc2c(c1)ccc1ncccc12 | inactive
26 | Oc1c(Cl)ccc(Cl)c1Cl | inactive
27 | NC[C@H](O)c1ccc(O)c(O)c1 | inactive
28 | c1ccc2ncccc2c1 | inactive
29 | C[C@]12C=CC(=O)C=C1CC[C@H]1[C@@H]3C[C@@H](O)[C@](O)(C(=O)CO)[C@@]3(C)C[C@H](O)[C@@]12F | inactive
30 | Nc1ccc2c(c1)C(=O)c1ccccc1C2=O | inactive
31 | NCCN | inactive
32 | Cc1ccc(N)c([N+](=O)[O-])c1 | inactive
33 | C=CCCCCCCCCCC | inactive
34 | CC(=O)O[C@]1(C(C)=O)CC[C@H]2[C@@H]3C=C(Cl)C4=CC(=O)CC[C@]4(C)[C@H]3CC[C@@]21C | 2.18 µM (active) and 1.69 µM (active)
35 | COc1ccc(-c2coc3cc(O)cc(O)c3c2=O)cc1 | inactive
36 | CCCCCCCC/C=C\CCCCCCCC(=O)O | inactive
37 | CC(=O)Nc1ccc2c(c1)Cc1cc(NC(C)=O)ccc1-2 | inactive
38 | Cc1ccc(C(C)(C)C)cc1 | inactive
39 | [O-]/[N+](=N\O)c1ccccc1 | inactive
40 | O=C(O)c1cc(=O)[nH]c(=O)[nH]1 | inactive
